This is one part of a sample in which hits are shown more often than they occur.
CBFb-RUNX1 inh = qHTS Assay for Compounds Blocking the Interaction Between CBF-beta and RUNX1 for the Treatment of Acute Myeloid Leukemia | Runt-related transcription factor 1 (Homo sapiens) + Core-binding factor subunit beta … | Potency, µM (series often up to 59.8 µM), without a hit: top-dose activity, negative = inhibition, actives largely listed as inhibitors | 230,000 tested, under 10 active | AlphaScreen CBFb-His/RUNX1-biotin binding, biochemical; note: % of control where 0% means no effect
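His-tagged CBF-beta and biotinylated RUNX1 (30 nM each) were premixed 20 min at room temperature, exposed to compound for 15 min, then given nickel-chelate and streptavidin AlphaScreen beads (50 ng each). After 90 min, AlphaScreen signal was read.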
TRb SRC2 PPI = qHTS for Inhibitors of the Interaction of Thyroid Hormone Receptor and Steroid Receptor Coregulator 2; Thyroid hormone receptor beta (Homo sapiens), P10828; TRbeta-SRC2 peptide binding, fluorescence polarization; receptor liganded with 1 µM T3; Potency, µM (top dose mostly 106 µM), for inactives: at the highest dose activity change, negative = inhibition, hits mostly inhibitors; 280,000 compounds, 0.065% hits; AID 1469, 2008;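 note: potency is the fitted concentration of half-maximal effect; plate controls were bound peptide for no effect and peptide without receptor for full effect; nearly all actives have a fitted effect of over 50% in size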
Target sequence (P10828 whole entry, looked up): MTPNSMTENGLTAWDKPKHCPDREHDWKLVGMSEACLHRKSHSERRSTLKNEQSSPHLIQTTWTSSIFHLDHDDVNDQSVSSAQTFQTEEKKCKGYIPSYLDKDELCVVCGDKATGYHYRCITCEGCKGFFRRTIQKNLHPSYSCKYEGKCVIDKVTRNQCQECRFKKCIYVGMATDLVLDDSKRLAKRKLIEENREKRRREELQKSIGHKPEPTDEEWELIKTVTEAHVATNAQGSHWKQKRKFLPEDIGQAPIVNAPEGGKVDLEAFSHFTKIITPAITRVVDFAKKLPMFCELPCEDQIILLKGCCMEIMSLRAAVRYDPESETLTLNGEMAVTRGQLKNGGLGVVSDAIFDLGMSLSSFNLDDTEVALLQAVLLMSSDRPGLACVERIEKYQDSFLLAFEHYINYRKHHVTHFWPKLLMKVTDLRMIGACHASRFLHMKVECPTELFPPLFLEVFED
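Quantitative HTS by FP: 0.6 uM TRb LBD, 20 nM labeled SRC2 20-mer, 1 uM T3, 5% DMSO; 5 hr ambient incubation; % activity per concentration and potencies from concentration series.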
TexasRed fluor = Total Fluorescence Counterscreen for Inhibitors of the Interaction of Thyroid Hormone Receptor and Steroid Receptor Coregulator 2. TRb/SRC2 Texas Red total fluorescence interference. Potency, µM (titrated, usually from 106 µM), inactives show at the highest dose fluorescence change, negative = quenching. 280,000 compounds, 0.29% hits; active = well fitted curve in either direction with a large enough effect; inconclusive = small, poorly fitted or top-dose-only effect; note: potency is the fitted concentration of half-maximal effect; % is set by controls: 0 for no effect and ±100 for the full control effect
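Flags fluorescent or light-absorbing compounds by total fluorescence, S + 2P, at 555 nm excitation and 632 nm emission. Mixture: 20 nM Texas Red SRC2 peptide, 0.6 uM human TRb LBD, 1 uM T3, 5% DMSO; compound exposure 5 h at ambient temperature.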
RGS12 GoLoco inh = qHTS Assay for Inhibitors of RGS12 GoLoco Motif Activity (Red Fluorophore) | Guanine nucleotide-binding protein G(i) subunit alpha-1 (Homo sapiens), P63096 | Gai1:RGS12 GoLoco peptide FP, rhodamine, 10 min | Potency, µM (highest dose often 61.6 µM), inactives show at the top dose activity, negative = inhibition, actives largely listed as inhibitors | 230,000 compounds, 0.44% hits; active = well fitted inhibition curve with a large enough effect, not every such curve was filed as active; inactive = no such curve, though single readings can be large or run the other way; note: potency is the fitted concentration of half-maximal effect; % is set by controls: 0 for no effect and ±100 for the full control effect; nearly all actives have a fitted effect of over 30% in size
Target sequence (P63096 whole entry, looked up): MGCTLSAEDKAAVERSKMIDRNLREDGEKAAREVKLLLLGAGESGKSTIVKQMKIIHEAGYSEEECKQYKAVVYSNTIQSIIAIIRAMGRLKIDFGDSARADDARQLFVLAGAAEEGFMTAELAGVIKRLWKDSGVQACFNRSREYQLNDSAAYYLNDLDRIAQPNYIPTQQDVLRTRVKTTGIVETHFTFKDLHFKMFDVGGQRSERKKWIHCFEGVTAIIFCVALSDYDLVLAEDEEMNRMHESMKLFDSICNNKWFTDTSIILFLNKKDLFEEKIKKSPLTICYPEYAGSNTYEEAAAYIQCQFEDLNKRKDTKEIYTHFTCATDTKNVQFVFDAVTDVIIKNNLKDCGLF
ERG Ets-DNA blk = qHTS for Small Molecule Inhibitors of the ERG Ets/DNA interaction; Potency, µM (series often up to 76.9 µM), for inactives: top-dose FP activity, negative = inhibition, hits mostly inhibitors; 370,000 compounds, 0.028% hits; fluorescence polarization, His-ERG Ets domain / labelled DNA; AID 624246, 2012; Transcriptional regulator ERG (Homo sapiens), P11308; active = well fitted inhibition curve with a large enough effect in the polarisation, with a control signal flat; inconclusive = small, poorly fitted or top-dose-only effect, or effect the other way, or a change in a side signal; inactive = no such curve, though single readings can be large or run the other way; the % refers to the polarisation;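 note: polarization taken with two DNA probes labelled with fluorescein and Texas red; potency is the fitted concentration of half-maximal effect; % of control where 0% means no effect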
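His-tagged ERG Ets domain (1 uM in the protein solution; 300mM KCl, 50mM Tris-HCl, 1mM EDTA, 1mM DTT, pH 7.5) received compound, then a probe mix of 5 nM fluorescein-DNA and 100nM Texas-615-DNA. Fluorescence polarization was read for both dyes.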
* = called active by the depositor; ? = inconclusive; nt = no result given; ! = not confirmed by another sample; [ ] = dose if it differs, or a comment. Unless noted, calls come from the whole dose curve; as a rule, active = well fitted curve in the direction sought with a large enough effect; inconclusive = small, poorly fitted or top-dose-only effect, or another doubt; inactive = no such curve, though single readings can be large; an effect the other way counts as inactive or inconclusive.

SMILES	CBFb-RUNX1 inh	TRb SRC2 PPI	TexasRed fluor	RGS12 GoLoco inh	ERG Ets-DNA blk
COc1ccccc1N1CCN(C(=O)Cn2c(=O)n3nc(-c4cccc(C)c4)nc3c3ccccc32)CC1	nt	-10%	0%	nt	0%
O=C(CSc1nnc(-c2ccccc2)o1)c1cccc([N+](=O)[O-])c1	nt	-8%	11µM*[quencher]	nt	-3%
Cc1cc2cc(CNC(=O)c3ccc(S(=O)(=O)N4CCCC4)cc3)ccc2n1C	?	35µM*	45µM*[fluorescent]	-84%	?
CCOc1ccc(CCNC(=O)c2nc(-c3cccc(F)c3)n3c2CCCCC3)cc1OCC	nt	-27%	63µM*[quencher]	nt	1%
COc1cccc(CNc2ccc3c(c2)ncn3C)c1OC	nt	-5%	0.0089µM*[quencher]	nt	3%
COc1cn(CC(=O)Nc2c(C)cc(C)cc2C)c(CN2CCCCC2)cc1=O	nt	-1%	-3%	nt	-6%
CC1=NC(=O)C(N=Nc2cccc(C(=O)O)c2)N1c1ccccc1 (centres undefined)	-6%	2%	-7%	20µM*	1%
COC(=O)CC1Oc2ccc(C)cc2-n2cc(-c3ccc(C)cc3)nc21 (centres undefined)	nt	-2%	-3%	nt	-3%
Cc1nn(CC(=O)Nc2ccc3nc4n(c(=O)c3c2)CCCC4)c(C)c1[N+](=O)[O-]	nt	nt	nt	nt	-4%
COC(=O)c1ccc(I)cc1S(=O)(=O)NC(=O)Nc1nc(C)nc(OC)n1	nt	-2%[201 µM]	1%[201 µM]	nt	nt
CCOc1cc(CNCc2ccccc2)ccc1OCc1ccc(Cl)cc1	nt	nt	nt	nt	-2%
Cc1cc2cc(CNS(=O)(=O)c3ccccc3)ccc2n1C	-22%	45µM*	50µM*[fluorescent]	-16%	11µM*
CC[C@H]1O[C@]2(CC[C@@H]1C)C[C@@H]1C[C@@H](C/C=C(\C)C[C@@H](C)/C=C/C=C3CO[C@@H]4[C@H](O)C(C)=C[C@@H](C(=O)O1)[C@]34O)O2	nt	3%[201 µM]	-6%[201 µM]	nt	nt
Cc1cc(C)n2c(Nc3ccc(Cl)cc3)c(-c3ccsc3)nc2n1	nt	1%	1122µM*[quencher]	nt	-1%
O=C(O)c1ccc2c3c(cccc13)C(=O)N(c1ccccc1)C2=O	?	3%	-1%	11%	-3%
Cc1ccc(N=Nc2c(O)ccc3ccccc23)c(C)c1	nt	40µM*	45µM*[fluorescent]	nt	nt
Cc1ccc(C)c(N2CCN(C(=O)CS(=O)(=O)c3cccc4nsnc34)CC2)c1	nt	-29%	0.035µM*[quencher]	nt	7%
O=C(Cc1ccccc1[N+](=O)[O-])NCC1(c2cccc3c2OCO3)OCCO1	nt	nt	nt	nt	0%
CC[n+]1c(C)cc2c(sc3ccccc32)c1C	6%	6%	0%	4.5µM*	-2%
COC1=CC(=O)C(C(=O)c2ccccc2)=CC1=O	nt	?	-7%	6.3µM*	nt
COC(=O)c1ccccc1C(=O)O	nt	5%[201 µM]	0%[201 µM]	nt	nt
Cc1ccc(NCc2ccccc2OCc2ccccc2F)cc1	?	-6%	-6%	6%	2%
CN(C(=S)Nc1ccc(Oc2ccccc2)cc1)c1ccc(O)cc1	21%	4%	-1%	-36%	-12%
COc1ccc(/C=N/N=C2/CC(C)(C)Cc3n[nH]c(=O)cc32)cc1	-14%	?	3%	28µM*	15%
CCc1cccc(NC(=O)Cn2c3[n+](c4ccc(C(F)(F)F)cc42)CCCCC3)c1	-3%	3%	-2%	14µM*	-6%
SMILES	CBFb-RUNX1 inh	TRb SRC2 PPI	TexasRed fluor	RGS12 GoLoco inh	ERG Ets-DNA blk
CCN(CC)CCNC(=O)C(=O)NCC(c1cccnc1)N1CCN(c2ccccc2)CC1 (centres undefined)	nt	-25%	89µM*[quencher]	nt	9%
COc1ccc(-c2nc3sc(CCNC(=O)C(=O)Nc4ccc(C)c(C)c4)c(C)n3n2)cc1	nt	-6%	-2%	nt	2%
CCOc1ccc(-c2cn3c(n2)sc2cc(C(=O)NCCC4=CCCCC4)ccc23)cc1	nt	-11%	2µM*[quencher]	nt	1%
Cc1ccc(C)c(N2CCN(S(=O)(=O)c3ccc4c(c3)CC(C)N4C(=O)C3CC3)CC2)c1 (centres undefined)	nt	nt	nt	nt	-4%
CCC(=O)N1CCc2cc(Br)cc(S(=O)(=O)N3CCCC(C(=O)NCc4cccc(OC)c4)C3)c21 (centres undefined)	nt	-10%	0.0079µM*[quencher]	nt	-1%
CC(Sc1ccc(Cl)cc1)C(=O)Nc1ccccc1-c1ccccc1 (centres undefined)	-3%	-12%[53 µM]	25µM*[quencher]	-10%	-2%
COc1ccc(S(=O)(=O)NCc2ccc3c(c2)cc(C)n3C)cc1	?	-24%	?	-20%	35µM*
Cc1ccc(-c2cc3ncc4c(n3n2)-c2cc(F)ccc2OC4)cc1	nt	-6%	25µM*[quencher]	nt	7%
COc1ccc2[nH]c(-c3ccc(F)cc3F)cc(=O)c2c1	0%[89.1 µM]	0%	4%	1%[88.7 µM]	nt
CSc1ccc(C2C(C#N)=C(N)N(c3ccccc3)C3=C2C(=O)CCC3)cc1 (centres undefined)	-23%	2%	-2%	15%	-12%
O=C(N/N=C/c1cccnc1)c1cc(O)c(O)c(O)c1	nt	nt	nt	nt	-3%
Cc1nc2c(c3c1[nH]c1ccccc13)C(=O)CC(C)(C)C2	6%	1%	-3%	20%	-2%
O=C(C1=C(O)C(=O)N(c2nccs2)C1c1ccccc1)c1cc2ccccc2o1 (centres undefined)	-6%	2%	4%	20µM*	15%
Cc1ccc(SC(C)C(=O)Nc2ccccc2-c2ccccc2)cc1 (centres undefined)	?	-7%	-4%	-4%	nt
CCCCn1c(N)c(N(CC(C)C)C(=O)CSc2nn(-c3ccc(F)cc3)c(=S)s2)c(=O)[nH]c1=O	nt	nt	nt	nt	10%
COc1cccc(CNc2ccc3c(c2)nc(C)n3C)c1OC	nt	nt	nt	nt	-3%
N#CC1(C#N)COC23CCCCC2C1(C#N)C(=N)O3 (centres undefined)	?	-12%	7%	0.89µM*	?
CCCC/C=C\CCCCCCCCCC=O	nt	9%[201 µM]	3%[201 µM]	nt	nt
Nc1ccc2nc(-c3ccc(O)cc3)sc2c1	nt	-15%[53 µM]	79µM*[quencher]	nt	10%
CN1c2ccccc2N(C)C1(C)c1ccccc1	-7%	-4%	-5%	1.3µM*	-4%
Cc1ccc(C)c(NC(=O)CN(CCc2ccccc2)S(=O)(=O)c2ccccc2)c1	nt	-2%	2%	nt	8%
COc1ccc(F)cc1S(=O)(=O)Nc1cccc(-c2ccc(N3CCC(C)CC3)nn2)c1	nt	-20%	6.3µM*[quencher]	nt	10%
CCn1c(=Nc2ccc(N3CCOCC3)cc2)ccc2ccccc21	3%	0%	-1%	0%	-1%
Cc1ccccc1CN1CCC(CNc2ncnc3onc(-c4ccc(F)cc4)c23)CC1	nt	-19%	0.071µM*[quencher]	nt	0%

Compound activity: PubChem BioAssay, National Center for Advancing Translational Sciences (NCATS)
